Among the data in PubChem BioAssay (NCI) are growth values, retold here.

Each structure is given as a SMILES string. This is part of a sample that, as a whole, favours compounds with a hit. Of some 83,000 tested, about 20% had one in any assay.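 Growth was measured after 48 h exposure to one concentration of compound in 96-well plates. Values under 10 count as active.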 Values without a mark were called inactive. Calls of active or inactive are those of the source.

Among the test systems are SR leukemia; RPMI-8226 leukemia; OVCAR-8 ovarian; OVCAR-5 ovarian; OVCAR-4 ovarian; SK-OV-3 ovarian; IGROV1 ovarian; OVCAR-3 ovarian; HS 578T breast; NCI/ADR-RES ovarian; T-47D breast; BT-549 breast; SW-620 colon; MCF7 breast; HCT-116 colon; HCC-2998 colon; KM12 colon; MDA-MB-468 breast.
Holding throughout (test): NCI-60 one-dose screen, 48 h (100 = growth as untreated, 0 = no growth, -100 = all killed)
Conditions in all cases: 10 µM unless noted

On to `COc1ccccc1Nc1nnc(-c2c[nH]c3ccccc23)o1`, for which the growth was 1.74% (active) with SR leukemia; -12.4% (active) in the assay with RPMI-8226 leukemia; 11.8% in the assay on OVCAR-8 ovarian; 32.1% in the assay on OVCAR-5 ovarian; 64.3% in the assay with OVCAR-4 ovarian; 15.4% in the assay with SK-OV-3 ovarian. For the same compound, the growth in the assay on IGROV1 ovarian is 16.8%; with OVCAR-3 ovarian, 12.9%; with HS 578T breast it was 9.82% (active); with NCI/ADR-RES ovarian, -35.9% (active); with T-47D breast it was 16.6%; in the assay on BT-549 breast, 39.7%. The growth with SW-620 colon is 40.9%; with MCF7 breast, 10.6%; in the assay on HCT-116 colon, 12.5%; with HCC-2998 colon, 7.55% (active); with KM12 colon, 2.26% (active); with MDA-MB-468 breast, -25.4% (active).
In the case of `Cc1ccc(Nc2nnc(-c3c[nH]c4ccccc34)o2)c(C)c1`, the growth is 6.21% (active) with SR leukemia; -7.61% (active) in the assay with RPMI-8226 leukemia; -12.1% (active) with OVCAR-8 ovarian; 16.3% in the assay with OVCAR-5 ovarian; 71.9% in the assay on OVCAR-4 ovarian; 16.2% with SK-OV-3 ovarian. In addition, the growth was 12.2% with IGROV1 ovarian; 12.3% in the assay on OVCAR-3 ovarian; 30.9% in the assay with HS 578T breast; -29.2% (active) in the assay on NCI/ADR-RES ovarian; 44.3% with T-47D breast; 29.6% with BT-549 breast. Further, the growth in the assay with SW-620 colon was 30.9%; in the assay with MCF7 breast, 14.3%; in the assay with HCT-116 colon, 1.32% (active); in the assay with HCC-2998 colon, -13.6% (active); in the assay on KM12 colon, 7.83% (active); in the assay on MDA-MB-468 breast, -17% (active).
Consider `O=C(N/N=C/c1ccc(-c2cccc([N+](=O)[O-])c2)s1)c1[nH]c2ccc(Br)cc2c1-c1ccccc1`, for which the growth was 69.9% with SR leukemia; 89.2% in the assay with RPMI-8226 leukemia; 95.9% with OVCAR-8 ovarian; 106% in the assay on OVCAR-5 ovarian; 82.1% in the assay on OVCAR-4 ovarian; 93.4% in the assay on SK-OV-3 ovarian. The growth with IGROV1 ovarian was 102%; in the assay with OVCAR-3 ovarian, 62.1%; in the assay on HS 578T breast it was 82.4%; in the assay on NCI/ADR-RES ovarian, 105%; with T-47D breast, 92.5%; in the assay with BT-549 breast, 88.4%. The growth in the assay on SW-620 colon was 99%; in the assay on MCF7 breast, 54.4%; in the assay with HCT-116 colon, 82.9%; with HCC-2998 colon, 107%; in the assay with KM12 colon, 109%; in the assay on MDA-MB-468 breast, 103%.
On to `COc1ccc2[nH]c(=O)c(CSc3ccccc3Nc3nccc(-c4ccc(Cl)cc4)n3)cc2c1`, for which the growth is -1.58% (active) in the assay with SR leukemia; 30.4% with RPMI-8226 leukemia; 39.5% in the assay with OVCAR-8 ovarian; 84.7% with OVCAR-5 ovarian; 38.3% in the assay with OVCAR-4 ovarian; 57.7% in the assay with SK-OV-3 ovarian. Besides, the growth in the assay with IGROV1 ovarian is 55.9%; in the assay with OVCAR-3 ovarian it was 39.8%; with HS 578T breast it was 37.1%; with NCI/ADR-RES ovarian, 34.4%; in the assay with T-47D breast it was 38%; in the assay on BT-549 breast, 31.6%. Moreover, the growth with SW-620 colon is 50.3%; in the assay on MCF7 breast, 7.48% (active); with HCT-116 colon it was 11.9%; in the assay with HCC-2998 colon, 37.6%; in the assay with KM12 colon, 31.9%; in the assay on MDA-MB-468 breast, 17.3%.
On to `Nc1nn2c(-c3cc4cc(Br)ccc4oc3=O)ccnc2c1N=Nc1ccc(S(N)(=O)=O)cc1`, for which the growth in the assay on SR leukemia is 74.4%; in the assay on RPMI-8226 leukemia, 109%; in the assay with OVCAR-8 ovarian it was 79%; with OVCAR-5 ovarian it was 112%; in the assay on OVCAR-4 ovarian, 100%; in the assay with SK-OV-3 ovarian, 58.9%. The growth is 93.1% in the assay on IGROV1 ovarian; 103% in the assay with OVCAR-3 ovarian; 102% in the assay with HS 578T breast; 103% in the assay with NCI/ADR-RES ovarian; 77% in the assay on T-47D breast; 128% with BT-549 breast. In addition, the growth with SW-620 colon was 58.6%; in the assay with MCF7 breast it was 71.4%; in the assay with HCT-116 colon, 56%; in the assay on HCC-2998 colon, 54.8%; with KM12 colon, 48.3%; in the assay on MDA-MB-468 breast, 64.7%.
Regarding `CN1CCN(CCS(=O)(=O)Nc2cc(-c3ccc4ncnc(Nc5ccc(F)c(Cl)c5)c4c3)cnc2Cl)CC1`, the growth with SR leukemia was -45.4% (active); in the assay with RPMI-8226 leukemia, 75.2%; with OVCAR-8 ovarian, 22.4%; with OVCAR-5 ovarian it was 16%; in the assay on OVCAR-4 ovarian it was 32.3%; in the assay with SK-OV-3 ovarian it was 3.06% (active). Further, the growth with IGROV1 ovarian was -34.8% (active); with OVCAR-3 ovarian it was -31.7% (active); in the assay with HS 578T breast it was -23.3% (active); with NCI/ADR-RES ovarian it was 78.4%; with T-47D breast, -6.97% (active); in the assay with BT-549 breast, -53% (active). The growth in the assay with SW-620 colon is 36.2%; in the assay on MCF7 breast, 10.2%; with HCT-116 colon, 27.8%; in the assay on HCC-2998 colon, -8.06% (active); in the assay with KM12 colon, 46.4%; in the assay on MDA-MB-468 breast, -75.1% (active).
On to `COc1ccc(-c2nc3ccccc3n2CC(=O)N=Nc2c(O)[nH]c3ccc(OC)cc23)cc1`, for which the growth was 0.469% (active) with SR leukemia; 52% in the assay with RPMI-8226 leukemia; 6.22% (active) with OVCAR-8 ovarian; 86.8% in the assay with OVCAR-5 ovarian; 50.8% with OVCAR-4 ovarian; 104% with SK-OV-3 ovarian. The growth was 45.7% in the assay with IGROV1 ovarian; 35.5% in the assay on OVCAR-3 ovarian; 30.3% in the assay on HS 578T breast; 48% in the assay on NCI/ADR-RES ovarian; -72.5% (active) in the assay on T-47D breast; 20.5% in the assay on BT-549 breast. Besides, the growth is 48.6% in the assay on SW-620 colon; 58.1% in the assay on MCF7 breast; 1.32% (active) in the assay with HCT-116 colon; 114% in the assay with HCC-2998 colon; 85% in the assay with KM12 colon; 52.4% with MDA-MB-468 breast.
For `O=C(CSc1nc2sc3c(c2c(=O)n1-c1ccc(Cl)cc1)CCCC3)N/N=C/C=C/c1ccccc1`, the growth is -23.2% (active) in the assay on SR leukemia; -0.68% (active) in the assay with RPMI-8226 leukemia; -51.3% (active) in the assay on OVCAR-8 ovarian; -38.9% (active) in the assay with OVCAR-5 ovarian; -31% (active) in the assay on OVCAR-4 ovarian; -11.2% (active) in the assay with SK-OV-3 ovarian. The growth with IGROV1 ovarian was -5.52% (active); in the assay on OVCAR-3 ovarian it was 78.3%; in the assay on HS 578T breast, -16.9% (active); with NCI/ADR-RES ovarian, -10.7% (active); with T-47D breast, -24.5% (active); in the assay with BT-549 breast, -73.7% (active). In addition, the growth in the assay on SW-620 colon was -55.5% (active); with MCF7 breast, 12.6%; in the assay with HCT-116 colon it was -13.5% (active); in the assay with HCC-2998 colon, 6.29% (active); in the assay on KM12 colon, 39.9%; in the assay with MDA-MB-468 breast, -81.6% (active).
